Read-out in test [1]: Tissue Factor, F3 (gene 2152)
Put plainly: BSK_CASM3C_TissueFactor: BioMAP Diversity Plus: CASM3C Assay for Tissue Factor Biomarker Activity (AID 2283052).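 Further: cell surface tissue factor protein level read by ELISA.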 Particulars: primary human coronary artery smooth muscle cells; actives raise or lower the signal.

Read-out in test [2]: Interferon-gamma inducible Protein 10 (IP10), CXCL10 (gene 3627)
Description: BSK_hDFCGF_IP10: BioMAP Diversity Plus: hDFCGF Assay for Interferon-gamma inducible Protein 10 (IP10) Biomarker Activity (AID 2283053). Particulars: primary human foreskin fibroblasts; actives raise or lower the signal. In short, it runs like this:
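Cells: human dermal foreskin fibroblasts. Exposure: 24 h post-dosing. Detection: IP-10 ELISA, with values expressed against DMSO controls and fitted in both directions.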

Read-out in test [3]: Urokinase-type plasminogen activator receptor (uPAR), PLAUR (gene 5329)
Description: BSK_CASM3C_uPAR: BioMAP Diversity Plus: CASM3C Assay for Urokinase-type plasminogen activator receptor (uPAR) Biomarker Activity (AID 2283054).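 Further: cell-surface uPAR protein level quantified by ELISA.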 Conditions: primary human coronary artery smooth muscle cells; actives raise or lower the signal.

Read-out in test [4]: Vascular cell adhesion molecule 1 (VCAM1), VCAM1 (gene 7412)
Description: BSK_CASM3C_VCAM1: BioMAP Diversity Plus: CASM3C Assay for Vascular cell adhesion molecule 1 (VCAM1) Biomarker Activity (AID 2283055).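 Further: VCAM-1 protein level quantified by ELISA on the cells.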 Conditions: primary human coronary artery smooth muscle cells; actives raise or lower the signal.

Read-out in test [5]: Collagen III, COL3A1 (gene 1281)
Put plainly: BSK_hDFCGF_CollagenIII: BioMAP Diversity Plus: hDFCGF Assay for Collagen III Biomarker Activity (AID 2283056). Conditions: primary human foreskin fibroblasts; actives raise or lower the signal. The procedure, abridged: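 Response relative to DMSO, fitted in both directions, reflects ELISA-measured collagen III in human primary skin fibroblasts 24 h after compound addition.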

Read-out in test [6]: Epidermal growth factor receptor (EGFR), EGFR (gene 1956)
Put plainly: BSK_hDFCGF_EGFR: BioMAP Diversity Plus: hDFCGF Assay for Epidermal growth factor receptor (EGFR) Biomarker Activity (AID 2283057). Particulars: primary human foreskin fibroblasts; actives raise or lower the signal. The procedure, abridged:
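Dosing human primary skin fibroblasts, then measuring surface EGFR by ELISA at 24 h, gives the endpoint; gains and losses relative to DMSO were fitted in both directions.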

Read-out in test [7]: Interleukin-8 (IL8), CXCL8 (gene 3576)
Put plainly: BSK_hDFCGF_IL8: BioMAP Diversity Plus: hDFCGF Assay for Interleukin-8 (IL8) Biomarker Activity (AID 2283058). Particulars: primary human foreskin fibroblasts; actives raise or lower the signal. The procedure, abridged:
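Fibroblast monolayers (human foreskin, hDFCGF) received test chemical for 24 h before ELISA detection of IL-8; either increases or decreases relative to DMSO count as activity.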

Test [8] in a line: BSK_hDFCGF_Proliferation: Cell Proliferation Assessment in the BioMAP Diversity Plus: hDFCGF Assay (AID 2283059).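 Further: curves fitted for both rise and fall of signal versus DMSO baseline.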 Conditions: primary human foreskin fibroblasts. In short, it runs like this:
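Sub-confluent human foreskin fibroblast cultures receive test chemical […]. Relative cell number is quantified by sulforhodamine B staining (0.1%, after 10% TCA fixation) at 560 nm, with bidirectional fitting referenced to DMSO.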

Read-out in test [9]: Macrophage colony-stimulating factor (MCSF), CSF1 (gene 1435)
Description: BSK_hDFCGF_MCSF: BioMAP Diversity Plus: hDFCGF Assay for Macrophage colony-stimulating factor (MCSF) Biomarker Activity (AID 2283060). Particulars: primary human foreskin fibroblasts; actives raise or lower the signal. In short, it runs like this:
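fibroblasts (human foreskin, primary), 24 h post-dose; M-CSF by ELISA; bidirectional fit, DMSO = baseline.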

A short description of test [10]: BSK_hDFCGF_SRB: Viability Assessment in the BioMAP Diversity Plus: hDFCGF Assay (AID 2283061).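 Further: cells exposed to compound for 24 h before the read.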 Particulars: primary human foreskin fibroblasts. In short, it runs like this: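 SRB-based viability read on primary human skin fibroblasts at 24 h: TCA fixation, 0.1% dye, 560 nm. Gain or loss of signal is fitted against the DMSO negative control.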
Read-out in test [11]: TIMP metallopeptidase inhibitor 1 (TIMP1), TIMP1 (gene 7076)
Description: BSK_hDFCGF_TIMP1: BioMAP Diversity Plus: hDFCGF Assay for TIMP metallopeptidase inhibitor 1 (TIMP1) Biomarker Activity (AID 2283062). Particulars: primary human foreskin fibroblasts; actives raise or lower the signal. In short, it runs like this: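 Bidirectional curve fitting against DMSO baseline yielded this endpoint, based on ELISA detection of TIMP-1 in primary human foreskin fibroblasts exposed to compound for 24 h.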

Read-out in test [12]: Monokine induced gamma interferon (MIG), CXCL9 (gene 4283)
Put plainly: BSK_hDFCGF_MIG: BioMAP Diversity Plus: hDFCGF Assay for Monokine induced gamma interferon (MIG) Biomarker Activity (AID 2283063). Particulars: primary human foreskin fibroblasts; actives raise or lower the signal. In short, it runs like this:
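Endpoint derived by bidirectional fitting relative to DMSO; MIG quantified via ELISA in primary human foreskin fibroblasts harvested 24 h after dosing.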

Read-out in test [13]: Matrix Metallopeptidase 1 (MMP1), MMP1 (gene 4312)
Description: BSK_hDFCGF_MMP1: BioMAP Diversity Plus: hDFCGF Assay for Matrix Metallopeptidase 1 (MMP1) Biomarker Activity (AID 2283064). Particulars: primary human foreskin fibroblasts; actives raise or lower the signal. The procedure, abridged:
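ELISA read-out of MMP1 from human foreskin fibroblasts (primary skin cells), 24 h post-dose. Gain or loss of signal was fitted bidirectionally versus DMSO negative control; cytotoxicity was checked by SRB in parallel cultures.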

Read-out in test [14]: Vascular cell adhesion molecule 1 (VCAM1), VCAM1 (gene 7412)
Put plainly: BSK_hDFCGF_VCAM1: BioMAP Diversity Plus: hDFCGF Assay for Vascular cell adhesion molecule 1 (VCAM1) Biomarker Activity (AID 2283065).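 On AC50: VCAM-1 protein level quantified by ELISA after 24 h chemical exposure.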 Particulars: primary human foreskin fibroblasts; actives raise or lower the signal. In short, it runs like this: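 Measured after 24 h chemical treatment of primary human skin fibroblasts, VCAM-1 was detected by ELISA and concentration-response analysed in both directions versus DMSO vehicle.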

Read-out in test [15]: Plasminogen activator inhibitor-1 (PAI1), SERPINE1 (gene 5054)
Put plainly: BSK_hDFCGF_PAI1: BioMAP Diversity Plus: hDFCGF Assay for Plasminogen activator inhibitor-1 (PAI1) Biomarker Activity (AID 2283066). Particulars: primary human foreskin fibroblasts; actives raise or lower the signal. In short, it runs like this: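 Fibroblasts from human foreskin were treated with test chemical. After 24 h, PAI-1 was measured by ELISA. Activity was fitted in both directions relative to DMSO.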

Read-out in test [16]: Intercellular Adhesion Molecule 1 (ICAM1), ICAM1 (gene 3383)
Put plainly: BSK_KF3CT_ICAM1: BioMAP Diversity Plus: KF3CT Assay for Intercellular Adhesion Molecule 1 (ICAM1) Biomarker Activity (AID 2283067). Particulars: primary human keratinocytes with fibroblasts; actives raise or lower the signal. The procedure, abridged:
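Bidirectional curve fitting against a DMSO baseline was applied to ICAM-1 ELISA signal from primary human skin co-cultures harvested 24 h after treatment, with SRB staining of parallel wells for overt cytotoxicity.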

Read-out in test [17]: Interferon-gamma inducible Protein 10 (IP10), CXCL10 (gene 3627)
Description: BSK_KF3CT_IP10: BioMAP Diversity Plus: KF3CT Assay for Interferon-gamma inducible Protein 10 (IP10) Biomarker Activity (AID 2283068). Particulars: primary human keratinocytes with fibroblasts; actives raise or lower the signal. The procedure, abridged:
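ELISA read-out of IP-10 after 24 h chemical dosing of human skin primary co-culture (keratinocytes, foreskin fibroblasts). Gain or loss of signal relative to DMSO, bidirectional curve fit.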

A short description of test [18]: BSK_KF3CT_SRB: Viability Assessment in the BioMAP Diversity Plus: KF3CT Assay (AID 2283069).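 Further: total protein by sulforhodamine B staining as a cytotoxicity measure; fitted for both signal gain and loss against DMSO baseline.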 Particulars: primary human keratinocytes with fibroblasts. In short, it runs like this:
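SRB read-out at 560 nm (0.1% stain, TCA-fixed cells) gauges overt cytotoxicity in a human skin keratinocyte–fibroblast co-culture 24 h post-dosing. Signal change was fitted bidirectionally relative to DMSO control.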

Read-out in test [19]: Interleukin-1 alpha (IL1a), IL1A (gene 3552)
Description: BSK_KF3CT_IL1a: BioMAP Diversity Plus: KF3CT Assay for Interleukin-1 alpha (IL1a) Biomarker Activity (AID 2283070). Conditions: primary human keratinocytes with fibroblasts; actives raise or lower the signal. In short, it runs like this:
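Primary skin co-culture (keratinocytes, foreskin fibroblasts), 24 h exposure; ELISA for IL-1a; bidirectional curve fit vs DMSO.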

Read-out in test [20]: TIMP metallopeptidase inhibitor 2 (TIMP2), TIMP2 (gene 7077)
Put plainly: BSK_KF3CT_TIMP2: BioMAP Diversity Plus: KF3CT Assay for TIMP metallopeptidase inhibitor 2 (TIMP2) Biomarker Activity (AID 2283071). Conditions: primary human keratinocytes with fibroblasts; actives raise or lower the signal. In short, it runs like this: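 Chemicals were dosed onto human skin primary co-cultures of keratinocytes and foreskin fibroblasts, and TIMP-2 was measured by ELISA after 24 hours. Activity in either direction was fitted relative to DMSO.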

The source made the active and inactive calls. How the source made its calls: active means hit-call score of the fitted dose curve at least 0.9, where 1 is the maximum; inactive means score below 0.9.

`CCOc1cc(C(C)(C)C)ccc1C1COC(c2c(F)cccc2F)=N1` (stereo unspecified): the outcome in test [1] and in test [4] was inactive. In addition, the AC50 in test [2] is 20 µM (active); in [3], 5.08 µM (active); in test [5] it was 5.45 µM (active); in test [6], 11.8 µM (active); in test [7], 20.4 µM (active); in [8], 6.95 µM (active). Further, the AC50 was 14.5 µM (active) in test [9]; 19.7 µM (active) in test [10]; 13.8 µM (active) in test [11]; 29.4 µM (active) in [12]; 14.3 µM (active) in [13]; 15.3 µM (active) in [14]. The AC50 is 12.3 µM (active) in [15]; 31.3 µM (active) in [16]; 17.3 µM (active) in test [17]; 8.44 µM (active) in test [18]; 11.2 µM (active) in test [19]; 15.1 µM (active) in test [20].

As for `Clc1nc(Cl)nc(Nc2ccccc2Cl)n1`, the outcome in [1], in test [3], in [4], in [5], in test [6] and in test [7] was inactive. For the same compound, the result in [11], in test [13], in test [16], in test [17], in test [18] and in test [19] was inactive. The outcome in test [20] was inactive. Moreover, the AC50 in test [2] was 32 µM (active); in test [8], 27.8 µM (active); in test [10] it was 31.7 µM (active); in [12] it was 29.1 µM (active); in [14] it was 36.1 µM (active); in test [15], 27.2 µM (active).

For `CCOP(=S)(OCC)Oc1nc(Cl)n(C(C)C)n1`, the result in [1], in [3], in test [4], in test [5], in test [6] and in [8] was inactive. For the same compound, the outcome in test [9], in test [10], in test [11], in [12], in test [13] and in [14] was inactive. Besides, the result in test [15], in [16], in [17], in test [18], in [19] and in [20] was inactive. In addition, the AC50 in [2] is 26.7 µM (active).

Consider `O=c1n(Cl)c(=O)n(Cl)c(=O)n1Cl`, for which the outcome in test [1], in test [3], in [4], in [5], in test [6] and in [7] was inactive. Besides, the outcome in test [8], in test [9], in [10], in test [11], in test [12] and in test [13] was inactive. In addition, the result in test [14], in test [15], in test [16], in test [17], in test [18] and in test [19] was inactive. Besides, the outcome in test [20] was inactive. Further, the AC50 in [2] was 20 µM (active).

Regarding `CCNP(=S)(OC)O/C(C)=C/C(=O)OC(C)C` (stereo unspecified), the outcome in test [1], in test [2], in test [3], in test [4], in test [5] and in test [6] was inactive. In addition, the result in test [7], in [8], in [9], in test [10], in [11] and in test [12] was inactive. In addition, the outcome in [13], in test [14], in [15], in [16], in test [18] and in test [19] was inactive. In addition, the outcome in test [20] was inactive. For the same compound, in test [17], the AC50 is 0.148 µM (active).

Turning to `Cc1ccc(N=CN(C)C=Nc2ccc(C)cc2C)c(C)c1`, the result in test [1], in test [3], in [4], in test [6], in [16] and in [19] was inactive. The AC50 was 29.1 µM (active) in test [2]; 13.3 µM (active) in test [5]; 14 µM (active) in test [8]; 15.2 µM (active) in test [9]; 28.4 µM (active) in test [10]; 31 µM (active) in [11]. The AC50 in test [12] is 29.7 µM (active); in test [13], 33.2 µM (active); in test [14] it was 15.8 µM (active); in [15], 29.7 µM (active); in [17] it was 32.7 µM (active); in test [18] it was 28.6 µM (active). Further, the AC50 in test [20] was 26.2 µM (active).

As to `COc1cc(Cl)c(OC)cc1Cl`, the result in test [1], in test [2], in test [3], in test [4], in test [5] and in test [6] was inactive. Further, the outcome in test [8], in test [9], in test [10], in [11], in test [12] and in [13] was inactive. The outcome in [14], in [15], in [16], in [17], in [18] and in test [19] was inactive. Further, the result in [20] was inactive.

Source of the values: PubChem BioAssay (EPA / NIEHS).
